The results in this text go back to PubChem BioAssay (NCATS).

“And” between values parts separate entries of the source, which are not always exact repeats. Equal values may be shown once. Records with an inconclusive call do not appear. The source made the active and inactive calls. Unless noted, the call rests on the fitted dose curve; in most records, active means well fitted curve in the direction sought with a large enough effect; inconclusive means small, poorly fitted or top-dose-only effect, or another doubt; inactive means no such curve, though single readings can be large; an effect the other way counts as inactive or inconclusive.

Assay [1] addresses Catechol O-methyltransferase (Homo sapiens) (UniProt P21964). Put plainly: Confirmatory Screen for Target Class Profiling of Small Molecule Inhibitors of Methyltransferases (AID 1745852; calls by dose curve; further: potency means the concentration at half of the fitted maximal effect; on activity change, negative = inhibition: on the % scale 0 is the no-effect control and ±100 the full control effect). Particulars: MTase-Glo luminescence, SAH detection, recombinant enzyme; measured here: COMT max response; stronger effect = lower value.
Assay [2] has as its target Guanidinoacetate N-methyltransferase (Homo sapiens) (UniProt Q14353). Described as above. Particulars: MTase-Glo luminescence, SAH detection, recombinant enzyme; activity change, negative = inhibition: at 57.3 µM (top of the series) unless noted; series mostly up to 57.3 µM.
Assay [3] deals with Nicotinamide N-methyltransferase (Homo sapiens) (UniProt P40261). The assay is described as above. The note with it: MTase-Glo luminescence, SAH detection, recombinant enzyme; measured here: NNMT max response; stronger effect = lower value.
Nicotinamide N-methyltransferase (Homo sapiens), sequence (P40261 whole entry, looked up): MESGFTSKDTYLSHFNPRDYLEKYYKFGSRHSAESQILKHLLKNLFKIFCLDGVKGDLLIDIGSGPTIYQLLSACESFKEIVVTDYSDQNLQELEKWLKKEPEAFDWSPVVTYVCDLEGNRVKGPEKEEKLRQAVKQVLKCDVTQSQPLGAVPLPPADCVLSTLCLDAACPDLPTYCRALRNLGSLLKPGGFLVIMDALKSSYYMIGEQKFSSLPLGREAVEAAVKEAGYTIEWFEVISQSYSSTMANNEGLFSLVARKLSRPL
Assay [4] concerns the target Phenylethanolamine N-methyltransferase (Homo sapiens) (UniProt P11086). Described as above. The note with it: MTase-Glo luminescence, SAH detection, recombinant enzyme; measured here: PNMT max response; stronger effect = lower value.
Assay [5] has as its target Glutathione peroxidase 1 (Homo sapiens) (UniProt P07203). Put plainly: Primary qHTS Assay for Inhibitors of Recombinant Selenoprotein Glutathione Peroxidase 1 (GPX1) (AID 1845191). Further: nearly all actives have a fitted effect of over 65% in size. On activity, negative = inhibition: on the % scale 0 is the no-effect control and ±100 the full control effect. Particulars: recombinant GPX1, GR-coupled NADPH fluorescence, 15 min; series mostly up to 48.8 µM. The gist of the method:
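GR-coupled assay: compounds preincubated 30 min at room temperature with GPX1, then reaction started with CHP; final 10 nM GPX1, 1 mM GSH, 0.5 mM CHP, 0.5 mM NADPH, 100 nM GR, 0.01% BSA, pH 7.5 Tris buffer. NADPH fluorescence (340/450 nm) read at 0 and 15 min.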
For orientation: In qHTS, concentration-response curves come from the screen itself.

The target of assay [6] is Phospholipid hydroperoxide glutathione peroxidase GPX4 (Homo sapiens) (UniProt P36969). Put plainly: Primary qHTS Assay for Inhibitors of Recombinant Selenoprotein Glutathione Peroxidase 4 (GPX4) (AID 1845192). Further: nearly all actives have a fitted effect of over 65% in size. Further: potency means the concentration at half of the fitted maximal effect. On activity change, negative = inhibition: on the % scale 0 is the no-effect control and ±100 the full control effect. The note with it: recombinant GPX4, GR-coupled NADPH fluorescence, 15 min; series mostly up to 50 µM. The gist of the method:
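GR-coupled assay: recombinant GPX4 preincubated 30 min with compound at room temperature; final 200 nM GPX4, 1 mM GSH, 0.5 mM cumene hydroperoxide, 0.5 mM NADPH, 100 nM GR, 0.01% BSA, pH 7.5 Tris. NADPH fluorescence (340/450 nm) read at 0 and 15 min.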

In assay [7] the target is Luciferin 4-monooxygenase (Photinus pyralis) (UniProt P08659). The experiment in a line: Primary firefly luciferase (FLuc) qHTS assay for identification of artifact compounds. (AID 1845220). Further: nearly all actives have a fitted effect of over 60% in size.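 On activity change, negative = inhibition: plate controls were DMSO vehicle for no effect and no enzyme for full effect.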 The note with it: purified firefly luciferase, luminescence, 5 min; series mostly up to 54.1 µM. A digest of the protocol:
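D-luciferin and ATP (10 uM each, final) in Tris acetate buffer pH 7.6 were incubated with compounds for 15 min at room temperature. The reaction was started with 10 nM Photinus pyralis luciferase and luminescence read after 5 min. Percent inhibition was fitted to a 4-parameter Hill equation.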

Assay [8] is described as follows: Primary fluorescence-based thiol-reactive (MSTI) qHTS assay for identification of artifact compounds. (AID 1845221). Further: nearly all actives have a fitted effect of over 65% in size. Further: potency means the concentration at half of the fitted maximal effect.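 On activity change, negative = thiol reactive: thiol-reactive compounds lower the probe fluorescence signal.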 Particulars: MSTI thiol-reactivity probe, 1 h; series mostly up to 53.8 µM. A digest of the protocol:
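A multi-concentration qHTS design tested compounds against 4 uM MSTI, pH 7.4 phosphate-buffered saline. Plates were protected from light for 1 h at room temperature before imaging fluorescence.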

For assay [9], the system named is Nanoluciferase (engineered Oplophorus gracilirostris luciferase). Put plainly: Primary Nanoluciferase (NLuc) qHTS assay for identification of artifact compounds. (AID 1845222).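 Further: 0% = DMSO and -100% = no enzyme.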 Particulars: NLuc-conditioned medium, Nano-Glo luminescence, 5 min; series mostly up to 54.1 µM. The gist of the method:
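Diluted conditioned medium from NLuc-expressing S16 cells treated with compounds for 15 min at room temperature, then Nano-Glo substrate added; luminescence read after 5 min. Percent inhibition versus no-enzyme and DMSO controls fitted to 4-parameter Hill equation.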

Assay [10] is described as follows: Primary redox qHTS assay for identification of artifact compounds. (AID 1845223).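 Further: 0% = DMSO and 100% = reference compound.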 Particulars: Amplex Red/HRP redox cycling with DTT, fluorescence; series mostly up to 53.8 µM. The gist of the method:
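Amplex Red (25 uM) and HRP (250 mU/mL) in HBSS, with compounds for 15 min, then 250 uM DTT for 30 min, room temperature, dark. Fluorescence 525/598 nm read; normalized to DMSO and 10 uM DA3003; Hill fit.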

In assay [11] the target is Rap guanine nucleotide exchange factor 4 (Homo sapiens) (UniProt Q8WZA2). The experiment in a line: Confirmatory qHTS for agonist of cAMP-regulated guanine nucleotide exchange factor 4 (EPAC2) (AID 1645884).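 Further: nucleotide exchange releases bodipy-GDP from Rap1 and this lowers its fluorescence; on the % scale 0 is the no-effect control and ±100 the full control effect; nearly all actives have a fitted effect of over 65% in size.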 The note with it: EPAC2 GEF activity, Rap1B-BODIPY-GDP fluorescence, percent relative to cAMP agonist control; series mostly up to 154 µM.
Rap guanine nucleotide exchange factor 4 (Homo sapiens), sequence (Q8WZA2 whole entry, looked up): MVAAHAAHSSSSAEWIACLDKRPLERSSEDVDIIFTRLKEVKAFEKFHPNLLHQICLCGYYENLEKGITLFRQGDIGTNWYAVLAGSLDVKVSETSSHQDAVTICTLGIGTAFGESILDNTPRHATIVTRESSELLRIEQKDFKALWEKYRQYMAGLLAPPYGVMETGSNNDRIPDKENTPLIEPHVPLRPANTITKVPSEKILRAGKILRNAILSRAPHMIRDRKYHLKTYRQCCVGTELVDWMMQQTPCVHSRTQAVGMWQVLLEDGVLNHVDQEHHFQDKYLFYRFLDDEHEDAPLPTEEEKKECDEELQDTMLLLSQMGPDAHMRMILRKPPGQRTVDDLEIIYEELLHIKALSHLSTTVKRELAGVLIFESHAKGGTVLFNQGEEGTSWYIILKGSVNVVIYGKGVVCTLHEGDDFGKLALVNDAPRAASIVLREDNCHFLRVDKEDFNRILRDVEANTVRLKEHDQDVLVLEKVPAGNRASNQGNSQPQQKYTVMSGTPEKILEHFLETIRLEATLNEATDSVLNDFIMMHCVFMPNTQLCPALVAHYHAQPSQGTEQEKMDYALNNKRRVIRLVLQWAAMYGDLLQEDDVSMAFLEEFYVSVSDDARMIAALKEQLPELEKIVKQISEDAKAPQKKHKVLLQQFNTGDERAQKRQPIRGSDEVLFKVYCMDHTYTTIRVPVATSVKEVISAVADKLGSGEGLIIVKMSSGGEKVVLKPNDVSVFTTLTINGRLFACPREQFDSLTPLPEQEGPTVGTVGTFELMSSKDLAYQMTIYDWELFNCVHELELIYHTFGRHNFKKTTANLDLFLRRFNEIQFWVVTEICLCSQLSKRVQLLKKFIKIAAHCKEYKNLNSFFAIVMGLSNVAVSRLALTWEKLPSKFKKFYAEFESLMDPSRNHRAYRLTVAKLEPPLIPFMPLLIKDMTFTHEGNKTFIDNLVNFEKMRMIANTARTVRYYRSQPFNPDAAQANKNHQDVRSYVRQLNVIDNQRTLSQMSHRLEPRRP
The target is the same in assay [12]. Put plainly: Confirmatory qHTS for antagonist of cAMP-regulated guanine nucleotide exchange factor 4 (EPAC2) (AID 1645885). Further: potency means the concentration at half of the fitted maximal effect; nearly all actives have a fitted effect of over 25% in size. Particulars: EPAC2 Rap1B-BODIPY-GDP exchange fluorescence, biochemical; series mostly up to 114 µM.

Glutathione peroxidase 1 (Homo sapiens), sequence (P07203 whole entry, looked up): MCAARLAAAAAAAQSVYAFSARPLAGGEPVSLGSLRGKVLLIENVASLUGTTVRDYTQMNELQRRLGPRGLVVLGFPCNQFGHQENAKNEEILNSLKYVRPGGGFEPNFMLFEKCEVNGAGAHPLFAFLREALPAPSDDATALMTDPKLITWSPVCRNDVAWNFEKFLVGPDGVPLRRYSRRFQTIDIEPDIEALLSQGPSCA
Catechol O-methyltransferase (Homo sapiens), sequence (P21964 whole entry, looked up): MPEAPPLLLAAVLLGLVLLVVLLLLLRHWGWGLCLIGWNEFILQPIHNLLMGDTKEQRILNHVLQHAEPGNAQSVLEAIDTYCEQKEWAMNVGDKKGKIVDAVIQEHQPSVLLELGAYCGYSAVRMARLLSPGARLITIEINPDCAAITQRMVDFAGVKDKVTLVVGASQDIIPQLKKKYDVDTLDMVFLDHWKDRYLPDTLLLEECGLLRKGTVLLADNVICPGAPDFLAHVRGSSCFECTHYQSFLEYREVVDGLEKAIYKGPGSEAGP
Phenylethanolamine N-methyltransferase (Homo sapiens), sequence (P11086 whole entry, looked up): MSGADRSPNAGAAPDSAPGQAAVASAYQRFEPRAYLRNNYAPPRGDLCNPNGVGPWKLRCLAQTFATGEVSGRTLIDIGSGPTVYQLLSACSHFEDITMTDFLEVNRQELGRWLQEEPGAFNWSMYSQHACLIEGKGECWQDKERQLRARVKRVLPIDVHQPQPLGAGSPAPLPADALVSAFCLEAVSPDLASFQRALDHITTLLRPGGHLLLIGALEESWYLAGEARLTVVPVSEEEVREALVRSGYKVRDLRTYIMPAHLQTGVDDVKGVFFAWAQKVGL
Phospholipid hydroperoxide glutathione peroxidase GPX4 (Homo sapiens), sequence (P36969 whole entry, looked up): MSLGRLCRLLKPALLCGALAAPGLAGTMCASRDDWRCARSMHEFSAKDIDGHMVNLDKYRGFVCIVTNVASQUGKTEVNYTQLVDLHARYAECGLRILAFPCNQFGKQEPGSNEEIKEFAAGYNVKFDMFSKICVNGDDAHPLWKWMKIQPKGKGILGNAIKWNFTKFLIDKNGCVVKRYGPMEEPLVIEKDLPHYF

For `COc1cc(/C=C/C(=O)O[C@H]2[C@H](OC(=O)/C=C/c3cc(OC)c(O)c(OC)c3)O[C@H](CO[C@@H]3O[C@H](CO)[C@@H](O)[C@H](O)[C@H]3O)[C@@H](O)[C@@H]2O)ccc1O`, the activity was -52.5% in [1], -4.49% in [3] and -4.24% in assay [4]. In addition, the activity change, negative = inhibition in assay [2] was found to be 0.645% [at 19.1 µM]. For the same compound, the Potency result in assay [5], in [6], in assay [7], in assay [8], in assay [9] and in assay [10] was “inactive” each time.

`CC1(C)CC[C@]2(C(=O)O[C@@H]3O[C@H](CO)[C@@H](O)[C@H](O)[C@H]3O)CC[C@]3(C)C(=CCC4[C@@]5(C)C[C@@H](O)[C@H](O)C(CO)(CO)C5CC[C@]43C)C2[C@@H]1O` (some centres undefined): the activity in assay [1] is -77.5%; in [3], 0%; in assay [4], 4.05%. For the same compound, the activity change, negative = inhibition in assay [2] stood at 0% [at 19.1 µM]. Further, the Potency entry in assay [5], in assay [6], in assay [7], in [8], in assay [9] and in assay [10] was “inactive” throughout.

With `O=C(O)CCc1cccc(O[C@@H]2O[C@H](CO)[C@@H](O)[C@H](O)[C@H]2O)c1O`, the results for the activity in assay [1], in [3] and in [4] were -71.6%, 0.392% and -5.98%, respectively. The activity change, negative = inhibition in [2] amounted to 0.429%. In addition, the Potency entry in assay [5], in [6], in assay [7], in assay [9] and in assay [10] was “inactive” in each case. Moreover, the Potency in [8] is 8.26 µM (active).

Take `C=C[C@](C)(CC/C=C(\C)C(=O)O)O[C@@H]1OC[C@H](O)[C@H](O)[C@H]1O`: the results for the activity in assay [1], in assay [3] and in assay [4] were -82.9%, -0.767% and 0.753%, respectively. Further, in assay [2], the activity change, negative = inhibition is -1.98%. The Potency entry in [5], in assay [6], in assay [7] and in assay [9] was “inactive” throughout. In addition, the Potency in assay [8] was 7.36 µM (active).

Take `CC(Cc1ccc(O)c(O)c1)C(C)Cc1ccc(O)c(O)c1` (centres undefined): the outcome in assay [11] is “inactive”. For the same compound, the Potency in assay [12] was 55.5 µM (active); in assay [6] it was 11.2 µM (active). Also, the Potency result in assay [5] was “inactive”.

For the compound `COc1cc2c(Nc3ccc(Cl)c(Cl)c3F)ncnc2cc1OCC1C[C@@H]2CN(C)C[C@@H]2C1` (some centres undefined), the values for the activity in assay [1], in [3] and in assay [4] were -81.3%, -73.4% and -80.2%, respectively. Also, in assay [2], the Potency was 24.1 µM (active). In addition, the Potency result in assay [5], in assay [6], in assay [7], in assay [8] and in assay [9] was “inactive” throughout.

Take `O=C(O)c1cc(O)c2cccc(O)c2c1O[C@@H]1O[C@H](CO)[C@@H](O)[C@H](O)[C@H]1O`: the activity is -4.06% in assay [1], -68.8% in assay [3] and -8.77% in assay [4]. For the same compound, the Potency in [2] is 29.8 µM (active); in assay [8], 2.07 µM (active). The Potency entry in assay [5], in assay [6] and in assay [7] was “inactive” each time.

`CC1(C)CC[C@]2(C(=O)O[C@@H]3O[C@H](CO)[C@@H](O)[C@H](O)[C@H]3O)CC[C@]3(C)C(=CCC4[C@@]5(C)C[C@@H](O)[C@H](O)[C@@](C)(CO)C5CC[C@]43C)C2C1` (some centres undefined): the values for the activity in assay [1], in [3] and in assay [4] were -71.4%, -8.27% and -4.38%, respectively. Moreover, the activity change, negative = inhibition in assay [2] was -8.61% [at 19.1 µM]. The Potency entry in [5], in assay [6], in assay [7] and in assay [9] was “inactive” throughout.

Consider `CCOc1ccc(-c2ccc(Cn3c(CC(C)(C)C(=O)O)c(SC(C)(C)C)c4cc(OCc5ccc(C)cn5)ccc43)cc2)cn1`, for which the activity in [1] is -2.5% and 0.78%; in [3], -21.6% and -9.46%; in [4], -31.2% and -7.43%. Moreover, the Potency result in assay [2], in assay [5], in [6], in assay [7], in assay [8] and in assay [9] was “inactive” in each case. The Potency entry in assay [10] was “inactive”. Besides, the activity change, negative = inhibition in assay [2] is -0.671%.

For the compound `CC(C)N(C[C@H]1O[C@@H](n2cnc3c(N)ncnc32)[C@H](O)[C@@H]1O)C1CC(CCc2nc3ccc(C(C)(C)C)cc3[nH]2)C1` (some centres undefined), the activity in [1] was -14.6% and -12.5%; in assay [3], -85.8% and -82.8%; in assay [4], -90.9% and -89.3%. Further, in assay [2], the Potency is 30.4 µM (active). The activity change, negative = inhibition in [2] is -3.18%. The Potency entry in [5], in assay [6], in assay [7], in [8], in assay [9] and in assay [10] was “inactive” each time.

On to `CC1(C)O[C@@]2(C)CC[C@@H]1C[C@@H]2OC1OC(CO)C(O)C(O)C1O` (some centres undefined), for which the activity was -67.5% in [1], 4.92% in assay [3] and 0.858% in assay [4]. Further, in assay [2], the activity change, negative = inhibition came to 2.82%. In addition, the Potency result in [5], in [6], in [7], in assay [9] and in [10] was “inactive” throughout. Also, the Potency in [8] was 7.36 µM (active).

With `COc1cc(C2Oc3c(OC)cc(/C=C/C(=O)OC[C@H]4O[C@@H](OC(C)(C)C(=O)O)[C@H](O)[C@@H](O)[C@@H]4O)cc3C2CO)ccc1O` (some centres undefined), the activity in assay [1] is -69.3%; in assay [3], -0.56%; in [4], -7.93%. The activity change, negative = inhibition in [2] was -2.88% [at 19.1 µM]. In addition, the Potency entry in assay [5], in assay [6], in assay [7], in [8], in [9] and in assay [10] was “inactive” each time.

Consider `CC1(CO)CC[C@]2(C(=O)O[C@@H]3O[C@H](CO)[C@@H](O)[C@H](O)[C@H]3O)CC[C@]3(C)C(=CCC4[C@@]5(C)C[C@H](O)[C@H](O[C@@H]6OC[C@@H](O)[C@H](O)[C@H]6O)[C@@](C)(CO)C5CC[C@]43C)C2C1` (some centres undefined), for which the results for the activity in assay [1], in assay [3] and in [4] were -56.9%, 2.23% and 2.01%, respectively. For the same compound, the results for the activity change, negative = inhibition in assay [2] and in [7] were 0.83% [at 19.1 µM] and 4.3% [at 11.6 µM] (inactive), respectively. The Potency result in assay [5] and in [6] was “inactive” each time. In addition, the activity change, negative = thiol reactive in assay [8] is 76.2% [at 11.5 µM] (inactive). The activity, negative = inhibition in [9] is 0% [at 11.6 µM] (inactive). Further, the redox activity (% of DA3003) in [10] was 6.69% [at 11.5 µM] (inactive).

`COC(=O)C1=CO[C@@H](O[C@@H]2O[C@H](COC(=O)/C=C/c3cc(OC)c(O)c(OC)c3)[C@@H](O)[C@H](O)[C@H]2O)[C@@H]2C(CO)=CC[C@H]12`: the values for the activity in assay [1], in assay [3] and in [4] were -58.2%, -2.91% and -3.37%, respectively. Further, in assay [2], the activity change, negative = inhibition was -6.4% [at 19.1 µM]. Moreover, the Potency entry in assay [5], in [6], in [7], in assay [9] and in assay [10] was “inactive” in each case.
